The record followed here is PubChem BioAssay (Tox21).

Several values for one entry are separate records, joined by “and”; a condition that tells them apart may be missing. Identical values can stand only once. Records with an inconclusive call do not appear. Activity calls are given as the source filed them. Unless noted, calls follow the shape of the dose curve; as a rule, active = well fitted curve in the direction sought with a large enough effect in the repeat runs; inconclusive = weak or mixed curves; inactive = no such curve, though single readings can be large; an effect the other way counts as inactive or inconclusive.

Experiment [1] is described as follows: qHTS assay for small molecules that induce genotoxicity in human embryonic kidney cells expressing luciferase-tagged ATAD5 (AID 651632). Also: nearly all actives have a fitted effect of over 15% in size. The method, boiled down: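 HEK293T cells carrying a luciferase reporter tagged to ATAD5 were exposed to compound or DMSO vehicle for 16 hr at 37C, 5% CO2. Amplite was added, and after 30 min at room temperature luciferase activity was read as a marker of ATAD5 induction.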

Experiment [2] can be described thus: qHTS assay for small molecule agonists of the p53 signaling pathway - cell viability (AID 651633; calls by dose curve; also: nearly all actives have a fitted effect of over 30% in size; also: potency is read from the fitted curve at half-maximal effect). The method, boiled down: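 Viability counter-read: CellTiter-Glo luminescence (30 min, room temperature) in the same p53RE-bla plates. These plates had been exposed to compounds for 16 h at 37 C.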
Experiment [3] in a line: qHTS assay for small molecules that induce genotoxicity in human embryonic kidney cells expressing luciferase-tagged ATAD5 - cell viability (AID 651634; calls by dose curve; also: nearly all actives have a fitted effect of over 25% in size; also: potency is read from the fitted curve at half-maximal effect). Summed up:
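HEK293T cells expressing luciferase-tagged ATAD5 were exposed to compound or DMSO for 15.5 hr at 37C, 5% CO2. Viability was then read as live-cell protease activity by CellTiter-Fluor fluorescence after 30 min at 37C.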

Experiment [4] in a line: qHTS assay for small molecule disruptors of the mitochondrial membrane potential - cell viability (AID 720634; calls by dose curve;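 also: human HepG2 liver cancer cells; series mostly up to about 83 µM; nearly all actives have a fitted effect of over 20% in size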). The method, boiled down:
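HepG2 cells seeded overnight at 37 C, then exposed to compound or DMSO for 1 hr at 37 C, 5% CO2. m-MPI dye added, then CellTiter-Glo for 30 min at room temperature; viability read as ATP luminescence.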

Experiment [5] in a line: qHTS assay for small molecule disruptors of the mitochondrial membrane potential (AID 720635). Also: potency is read from the fitted curve at half-maximal effect. Summed up: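 Mitochondrial membrane potential tracked with Mito-MPS dye, red aggregates (ex 540/em 590 nm) against green monomers (ex 490/em 535 nm). Compound treatment 1 hr at 37C, dye 30 min in HepG2.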
Experiment [6] is described as follows: qHTS assay to test for compound auto fluorescence at 590 nm (red) in HepG2 cells (AID 720674). The method, boiled down: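 Red autofluorescence (Ex/Em 540/590 nm, Rose Bengal sodium equivalents) was measured in HepG2 cells, 2,000 per well in MEM plus 10% FBS, plated overnight at 37 C. Readings were taken 1 hr after adding 23 nL compound or DMSO, at 37 C and 5% CO2.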

The nature of experiment [7]: qHTS assay to test for compound auto fluorescence at 535 nm (green) in HepG2 cells (AID 720675). Also: potency is read from the fitted curve at half-maximal effect.
Experiment [8] can be described thus: qHTS assay to test for compound auto fluorescence at 460 nm (blue) in HEK293 cells (AID 720678). Summed up:
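HEK293 cells (2,000 per well, medium with 10% dialyzed FBS) attached for 4-5 hr at 37C, then received compound and stood overnight at 37C, 5% CO2. Blue fluorescence was read at Ex/Em 405/460 nm and expressed relative to triamterene.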

A short description of experiment [9]: qHTS assay to test for compound auto fluorescence at 590 nm (red) in HEK293 cells (AID 720679). The method, boiled down:
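HEK293 cells (2,000/well, medium with 10% dialyzed FBS) attached for 4-5 hr at 37C, received 23 nL compound and were incubated overnight at 37C, 5% CO2. Red fluorescence was then read at 540/590nm Ex/Em, referenced to Rose Bengal sodium.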

The nature of experiment [10]: qHTS assay to test for compound auto fluorescence at 460 nm (blue) in HEK293 cell free culture (AID 720681). Summed up:
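Blue fluorescence (Ex 405/Em 460 nm, triamterene-equivalent) was read immediately after pin transfer of compound or DMSO into medium (DMEM, 10% FBS) without cells.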

A short description of experiment [11]: qHTS assay to test for compound auto fluorescence at 535 nm (green) in HEK293 cell free culture (AID 720682). Also: potency is read from the fitted curve at half-maximal effect. The method, boiled down:
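Read-out: 485/535 nm fluorescence intensity, calibrated against fluorescein. Medium only (DMEM + 10% FBS, no cells); test compound or DMSO vehicle added by pintool before plate reading.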

The nature of experiment [12]: qHTS assay to test for compound auto fluorescence at 590 nm (red) in HEK293 cell free culture (AID 720683). The method, boiled down:
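Red-channel autofluorescence of compounds in culture medium (DMEM, 10% FBS), no cells, measured at 540/590 nm. Rose Bengal sodium is the reference fluorophore for equivalence.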

Experiment [13] in a line: qHTS assay to test for compound auto fluorescence at 590 nm (red) in HepG2 cell free culture (AID 720684). Summed up:
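Steps: dispense MEM/10% FBS medium, no cells; pin compound or DMSO vehicle; read red channel, Ex/Em 540/590 nm. Output given as Rose Bengal sodium equivalents.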

Experiment [14] in a line: qHTS assay to test for compound auto fluorescence at 460 nm (blue) in HepG2 cell free culture (AID 720685). The method, boiled down:
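Compound (23 nL) or DMSO pinned into cell-free MEM with 10% FBS; blue fluorescence read at 405/460 nm excitation/emission, expressed as auto-fluorescence equivalency to triamterene.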

A short description of experiment [15]: qHTS assay to test for compound auto fluorescence at 535 nm (green) in HepG2 cell free culture (AID 720686). Also: potency is read from the fitted curve at half-maximal effect.
Experiment [16] in a line: qHTS assay to test for compound auto fluorescence at 460 nm (blue) in HepG2 cells (AID 720687). The method, boiled down: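 Blue-channel autofluorescence (Ex/Em 405/460 nm, triamterene-equivalent) was measured after 1 hr compound exposure at 37 C, 5% CO2. Cells were HepG2, plated overnight at 37 C in MEM plus 10% FBS.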
Experiment [17] deals with Glucocorticoid receptor (Homo sapiens) (UniProt P04150). Briefly: qHTS assay to identify small molecule agonists of the glucocorticoid receptor (GR) signaling pathway (AID 720691; active = well fitted activation curve with a large enough effect in the signal ratio in the repeat runs, not every such curve was filed as active; the % refers to the signal ratio). The method, boiled down:
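GR-bla HeLa cells (beta-lactamase reporter under glucocorticoid response element) were plated 4 h at 37 C/5% CO2, given compounds in DMSO, and incubated 18 h at 37 C. LiveBLAzer B/G FRET substrate was added for 2 h at room temperature, then fluorescence intensity read.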

Experiment [18] shares this target. As to the kind of experiment: qHTS assay to identify small molecule antagonists of the glucocorticoid receptor (GR) signaling pathway (AID 720692; active = well fitted inhibition curve with a large enough effect in the signal ratio in the repeat runs, not every such curve was filed as active; the % refers to the signal ratio; also: potency is read from the fitted curve at half-maximal effect). The method, boiled down:
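GR-bla HeLa cells (beta-lactamase reporter under glucocorticoid response element) were pre-plated 4 h at 37 C, treated with compounds plus 5 nM dexamethasone (final) for 18 h, then read by LiveBLAzer B/G FRET fluorescence after 2 h.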

Experiment [19] can be described thus: qHTS assay to test for compound auto fluorescence at 535 nm (green) in HEK293 cells (AID 720680). Also: potency is read from the fitted curve at half-maximal effect.
Tags tell the direction and shape of the fitted curve or compound fluorescence and quenching.

Chain of Glucocorticoid receptor (Homo sapiens) (P04150 whole entry, looked up): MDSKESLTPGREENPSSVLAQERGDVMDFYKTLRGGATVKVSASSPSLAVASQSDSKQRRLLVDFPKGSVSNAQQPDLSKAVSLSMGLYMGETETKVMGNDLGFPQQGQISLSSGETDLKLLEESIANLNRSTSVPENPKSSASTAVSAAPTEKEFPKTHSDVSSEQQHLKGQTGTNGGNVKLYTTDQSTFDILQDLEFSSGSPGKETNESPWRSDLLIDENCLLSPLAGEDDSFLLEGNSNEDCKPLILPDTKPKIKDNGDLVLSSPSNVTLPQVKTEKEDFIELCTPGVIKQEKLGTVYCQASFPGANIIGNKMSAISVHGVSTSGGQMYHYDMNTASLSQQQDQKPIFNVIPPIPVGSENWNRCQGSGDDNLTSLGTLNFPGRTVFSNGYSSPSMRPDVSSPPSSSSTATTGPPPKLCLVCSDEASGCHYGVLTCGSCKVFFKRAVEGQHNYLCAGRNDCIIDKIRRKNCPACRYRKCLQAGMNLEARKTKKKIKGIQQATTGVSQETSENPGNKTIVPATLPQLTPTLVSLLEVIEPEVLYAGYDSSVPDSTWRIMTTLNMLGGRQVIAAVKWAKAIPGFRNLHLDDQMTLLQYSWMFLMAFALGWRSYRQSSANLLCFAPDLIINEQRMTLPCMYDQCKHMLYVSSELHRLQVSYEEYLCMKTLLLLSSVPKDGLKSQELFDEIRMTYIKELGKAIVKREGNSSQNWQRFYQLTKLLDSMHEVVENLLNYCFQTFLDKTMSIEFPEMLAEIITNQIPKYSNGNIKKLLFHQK

Regarding `CCc1ccc(Br)cc1`, the Potency entry in [1], in experiment [2], in experiment [3], in [4], in experiment [5] and in experiment [6] was “inactive” in each case. Besides, the Potency result in experiment [7], in [8], in experiment [9], in [10], in experiment [11] and in experiment [12] was “inactive” each time. The Potency entry in [13], in [14], in [15], in experiment [16], in experiment [17] and in [18] was “inactive” throughout.
Consider `CNc1ccc([N+](=O)[O-])cc1`, for which the Potency entry in experiment [1], in [2], in experiment [4], in experiment [6], in experiment [7] and in experiment [8] was “inactive” in each case. In addition, the Potency result in experiment [9], in [19], in experiment [10], in [11], in [12] and in experiment [13] was “inactive” throughout. The Potency entry in experiment [15] and in experiment [16] was “inactive” throughout. Further, in experiment [3], the Potency was 61.3 µM (active).
With `COC1=C(OC)C(=O)C(CCCCCCCCCCO)=C(C)C1=O`, the Potency entry in experiment [1], in experiment [3], in [4], in experiment [6], in experiment [7] and in experiment [8] was “inactive” in each case. Besides, the Potency result in experiment [9], in [19], in experiment [10], in experiment [11], in [12] and in [13] was “inactive” each time. For the same compound, the Potency entry in experiment [14], in experiment [15], in [16] and in experiment [17] was “inactive” throughout. Moreover, in experiment [2], the Potency is 29.8 µM (active).
On to `Clc1nnc(Cl)c2ccccc12`, for which the Potency result in experiment [1], in [2], in experiment [3], in experiment [4], in experiment [6] and in experiment [7] was “inactive” each time. The Potency result in experiment [9], in [19], in experiment [10], in experiment [11], in experiment [12] and in [13] was “inactive” each time. The Potency result in experiment [15], in [16] and in experiment [17] was “inactive” in each case.
With `c1ccsc1`, the Potency result in [1], in experiment [2], in [3], in experiment [4], in experiment [5] and in experiment [6] was “inactive” each time. Moreover, the Potency entry in [7], in [9], in experiment [19], in experiment [10], in experiment [11] and in [12] was “inactive” in each case. Also, the Potency result in experiment [13], in experiment [15] and in experiment [16] was “inactive” each time.
`C/C=C/C=C/COC(=O)C(C)C`: the Potency result in experiment [1], in experiment [2], in experiment [3], in experiment [4], in experiment [5] and in [6] was “inactive” each time. Moreover, the Potency entry in experiment [7], in experiment [8], in experiment [9], in [10], in experiment [11] and in [12] was “inactive” each time. Besides, the Potency result in experiment [13], in experiment [14], in experiment [15], in experiment [16] and in experiment [17] was “inactive” in each case. For the same compound, the Potency in experiment [18] is 34.7 µM (active).
Take `O=C1OC2(c3ccc(O)cc3Oc3cc(O)ccc32)c2ccc(N=C=S)cc21`: the Potency entry in experiment [1], in experiment [2], in experiment [3], in experiment [4], in [6] and in experiment [9] was “inactive” in each case. Also, the Potency result in experiment [10], in experiment [12], in experiment [13], in experiment [16], in [17] and in experiment [18] was “inactive” each time. Also, the Potency in experiment [7] was 39.8 µM (active); in experiment [19], 39.8 µM [fluorescent] (active); in experiment [11], 39.8 µM [fluorescent] (active); in [15], 35.5 µM [fluorescent] (active).
Regarding `CCCCCCCCCCCCCCCC[N+](C)(C)CC`, the Potency entry in [1], in experiment [6], in experiment [7], in [8], in experiment [9] and in experiment [19] was “inactive” each time. The Potency entry in experiment [10], in experiment [11], in [12], in experiment [13], in experiment [14] and in experiment [15] was “inactive” in each case. The Potency entry in experiment [16] is “inactive”. The Potency in [2] is 26.6 µM (active) and 61.3 µM (active); in experiment [3], 29.8 µM (active) and 24.4 µM (active); in [5], 6.68 µM (active) and 27.4 µM (active).
As to `CN(C)Cc1cc(C(C)(C)C)c(O)c(C(C)(C)C)c1`, the Potency result in experiment [1], in [2], in [3], in experiment [4], in experiment [6] and in experiment [7] was “inactive” each time. The Potency entry in [8], in [9], in [19], in experiment [10], in [11] and in experiment [12] was “inactive” each time. Further, the Potency result in [13], in experiment [15], in experiment [16] and in experiment [17] was “inactive” each time.
